Rows were chosen to be rich in hits. Some 4.7% of all compounds tested hit in one or more screens of this group.
TRHR enhancer – qHTS for Small Molecule Agonists and Allosteric Enhancers of Human TRH Receptor: Primary Screen for Enhancers | 360,000 tested, 0.66% active | enhancement, % at 2 µM | Thyrotropin-releasing hormone receptor (Homo sapiens), P34981 | TRHR cells, fluo-8 calcium fluorescence, EC20 TRH enhancement; in the data active = enhancement above about 30%
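Enhancer read-out: after compound pinning and an initial kinetic agonist-mode read, an EC20 of TRH (10 nM final) was injected and fluo-8 calcium signal (Ex 480/Em 530) followed at 1 s/cycle for 100 cycles in TRHR-expressing cells.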
D1 PAM – Potentiators of Human D1 Dopamine Receptor: qHTS; D(1A) dopamine receptor (Homo sapiens), P21728; HEK293 TREx D1 cells, calcium flux, dopamine EC20 potentiation; potentiation, % at 10 µM; 360,000 tested, 0.036% active; in the data active = potentiation above about 30%
Target sequence (P21728 whole entry, looked up): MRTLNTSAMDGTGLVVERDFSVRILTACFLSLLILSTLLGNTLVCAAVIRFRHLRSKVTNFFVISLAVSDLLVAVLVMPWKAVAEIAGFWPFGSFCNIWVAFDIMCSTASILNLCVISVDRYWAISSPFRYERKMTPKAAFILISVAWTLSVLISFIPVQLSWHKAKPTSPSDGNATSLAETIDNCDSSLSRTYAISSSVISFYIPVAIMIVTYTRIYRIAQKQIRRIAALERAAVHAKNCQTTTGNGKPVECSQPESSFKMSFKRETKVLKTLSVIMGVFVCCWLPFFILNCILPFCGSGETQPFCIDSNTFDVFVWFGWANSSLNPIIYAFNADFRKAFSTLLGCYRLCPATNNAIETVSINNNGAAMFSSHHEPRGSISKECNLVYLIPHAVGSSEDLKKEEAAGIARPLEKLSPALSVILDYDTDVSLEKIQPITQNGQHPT
TRHR ag – qHTS for Small Molecule Agonists and Allosteric Enhancers of Human TRH Receptor: Primary Screen for Agonists | 360,000 tested, 0.18% active | TRHR cells, calcium flux fluo-8, FDSS agonist mode | activation, % at 2 µM
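Agonist-mode FDSS calcium read (Ex 480/Em 530, 1 s cycles) in 1536-well TRHR cells with fluo-8 dye, after 10-cycle baseline and 23 nL compound addition; TRH at EC20 (10 nM final) added afterwards for the enhancer phase.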
D1 agonist – Allosteric Agonists of the Human D1 Dopamine Receptor: qHTS; 360,000 tested, 1% active; AID 504660, 2011; HEK293 T-REx D1 cells, calcium flux, agonist mode; activation, % at 2 µM; D(1A) dopamine receptor (Homo sapiens), P21728
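Inducible HEK293 T-REx D1 cells, force-coupled to calcium signalling, were plated at 4000 cells/well with tetracycline and held overnight at 30 C. After no-wash calcium dye loading, compound-evoked calcium rise over 180 s flagged agonists.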
D1 antag – Antagonist of Human D 1 Dopamine Receptor: qHTS; D(1A) dopamine receptor (Homo sapiens), P21728; 360,000 tested, 3.2% active; HEK293 TREx D1 cells, calcium flux, dopamine EC80; hits give low values; activity change, negative = inhibition, % at 10 µM; in the data active = activity change below about -30%
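Tetracycline-induced HEK293 T-REx cells with force-coupled D1 receptor were loaded with a no-wash calcium dye. Compound was added after a 10 s baseline and read kinetically for 180 s; EC80 dopamine was then added and calcium flux followed another 180 s.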
Large screens that a line does not name were inactive. Rule as the data show it, unless noted: active = activation above about 30%; inactive = the rest.

CCOC(=O)N=Nc1c(O)n(C)c2ccccc12	none
CCC(=O)c1ccc(OCc2ccc(C(=O)OC)cc2)cc1	none
CCn1cc(Br)c(C(=O)Nc2ccccc2C(=O)OC)n1	D1 antag -36
O=C(NCc1ccccc1)C1CCCN(S(=O)(=O)c2ccc(F)cc2)C1 (centres undefined)	TRHR enhancer 36
O=C(CNC(=O)C(c1ccccc1)c1ccccc1)N/N=C/c1ccc(O)cc1O	none
Cc1ccc(C(=O)c2ccccc2C(=O)O)s1	none
CN1C(=CC=C2C=C(I)C(=O)C(I)=C2)C(C)(C)c2ccccc21	D1 antag -42
Cc1ccc(SCCNC(=O)c2ccccc2F)cc1	none
Cc1ccc(C)c(N2CCN(C(=O)c3ccc4[nH]c(C)c(C)c4c3)CC2)c1	D1 antag -33
Cc1ccc(Cn2c(SCc3ccc(C(=O)NC4CCCC4)cc3)nc3ccncc32)cc1	D1 antag -37.2
CCC(=O)N1CCc2cc(Br)cc(S(=O)(=O)N3CCCC(C(=O)NCc4cccc(OC)c4)C3)c21 (centres undefined)	D1 antag -30.7
CCOc1ccc(/C=C/C(=O)c2c(O)c3ccccc3oc2=O)cc1	none
CCOC(=O)c1c(C)[nH]c(C)c1S(=O)(=O)N1CCCC(C(=O)NCc2ccc(N(C)C)cc2)C1 (centres undefined)	D1 antag -31
CCCN1C=CC(=C/C=C(\C#N)C(=O)OCC)C=C1	TRHR ag 58, D1 agonist 33
Cc1ccc(N(CC(=O)NCCSCc2ccco2)S(=O)(=O)c2ccc(C)cc2)cc1	D1 antag -37.9
COc1ccc(NC(=S)N2CCC(Cc3ccccc3)CC2)cc1OC	D1 antag -53.0
CC(C)(c1ccccc1)c1ccc(OCC(O)CNC2CCN(Cc3ccccc3)CC2)cc1 (centres undefined)	D1 agonist 67
NC1=NC(=Nc2ccccc2)c2ccccc21	none
CCn1cc(C(=O)O)c(=O)c2cc(S(=O)(=O)N(C)C)ccc21	D1 antag -37
COc1ccccc1/C=C/CN1CCC(Oc2ccc(C(=O)N3CCCCC3)cc2)CC1	none
COC(=O)c1ccc(Nc2ncnc3c2nc2n3CCCC2)cc1	none
FC(F)(F)COc1cc(-c2nnc(SCc3ccccc3)n2Cc2ccco2)cc(OCC(F)(F)F)n1	D1 agonist 32
CCCCC(=O)NNC(=S)NC(=O)c1ccc([N+](=O)[O-])cc1	none
Nc1ccc2c(c1)Nc1ccccc1CC2	D1 antag -31
CCOC(=O)C1=C(C)NC(C)=C(C(=O)OC)C1c1ccco1 (centres undefined)	none
Cc1ccc2c(c1)N(C(=O)CCC(=O)N1CCN(c3cccc(C)c3C)CC1)CCO2	none
CC1=C(C(=O)OCC(C)C)C(c2ccccc2Cl)NC(=O)N1C (centres undefined)	none (no result: D1 PAM)
Cc1cccc(N(CC(O)Cn2c3ccccc3c3ccccc32)S(=O)(=O)c2ccc(F)cc2)c1 (centres undefined)	none
N#C/C(=C(\O)c1cc(Cl)sc1Cl)c1nc2ccccc2[nH]1	D1 agonist 35
CCOC(=O)N1CCN(C(=O)c2ccc3c(c2)N(Cc2ccccc2)CCS3)CC1	D1 antag -34
COc1ccccc1C(=O)COC(=O)C(CCSC)NC(=O)COc1ccccc1 (centres undefined)	TRHR enhancer 30.1
O=C(CCCn1c2ccccc2c(=O)c2ccccc21)Nc1cccc(Cl)c1	none
CN(C)S(=O)(=O)c1cc(NC(=O)COC(=O)CCSc2ccc(Cl)cc2)ccc1Cl	D1 antag -43.3
CCCCCCN1C=CC(=C/C=C(\C#N)C(=O)OCC)C=C1	TRHR enhancer 31, TRHR ag 165, D1 agonist 178
CCCCCC1NC(=O)NC1CCCCCC(=O)O (centres undefined)	none
COc1cccc(OCC(=O)NNC(=O)c2ccc3ccccc3c2O)c1	D1 antag -37
CN(Cc1ccccc1)S(=O)(=O)c1ccc(OCC(=O)N2CCC(C(N)=O)CC2)cc1	none
Cc1cc(C)cc(C(=O)OCC(=O)N2CCCCCC2)c1	D1 antag -30
CCn1cc(C(=O)NCc2ccccc2Cl)c(=O)c2cc(S(=O)(=O)N3CCCCC3)ccc21	none
Cc1ccc(C)c(N(C)C(=O)c2cn(C)c(=O)c3ccccc23)c1	none
COCCNC(=S)N(CCc1c(C)[nH]c2ccc(F)cc12)Cc1cccs1	D1 antag -37.7
O=C(CSc1ncnc2c1cnn2-c1ccccc1)NC1CCS(=O)(=O)C1 (centres undefined)	none
CC(=O)Oc1ccc(Cn2cnc3cc4ccccc4cc32)cc1	D1 antag -42.0
Cc1sc2ncn(CC(=O)N3CCN(c4ccc(Cl)cc4)CC3)c(=O)c2c1S(=O)(=O)N1CCN(c2ncccn2)CC1	none
COc1ccc(N2CCN(c3ncccc3C#N)CC2)cc1	none
O=C(c1ccc2ccccc2c1)N1CCN(Cc2ccccc2)CC1	none
CCOC(=O)c1cccc(NC(=O)C(CC(C)C)N2Cc3ccccc3C2=O)c1 (centres undefined)	none
Cc1nn(-c2ccccc2)c2c1C(=O)N(c1ccccc1)C(=O)C(C)(C)C2	D1 antag -39.6
CCCCN1CC(c2nc3ccccc3n2CCCCOc2ccccc2C)CC1=O (centres undefined)	none
Cc1ccccc1OCCNc1cc(N2CCN(CCO)CC2)ccc1[N+](=O)[O-]	D1 agonist 33
Cc1ccc2occ(CC(=O)Nc3ccc(Cl)c(C(F)(F)F)c3)c2c1	D1 antag -31.5
COc1cc(NC(=O)Cn2cc(S(=O)(=O)N3CCC(C)CC3)c3ccccc3c2=O)cc(OC)c1OC	none
O=C(O)c1ccccc1C(=O)c1cccc2ccccc12	D1 antag -37
C=C(C)Cn1c(SCC(=O)N/N=C/c2cccc(O)c2)nc2ccccc2c1=O	D1 antag -35
CSCCC(NC(=O)COc1ccccc1)C(=O)N1CCC(C(N)=O)CC1 (centres undefined)	D1 antag -30.7 (no result: D1 PAM)
Cc1ccc(NC(=O)CS(=O)CC(=O)N(c2ccccc2F)C(C)C(=O)NC2CCCC2)cc1 (centres undefined)	none
O=C(CN1C(=O)NC2(CCCCCCC2)C1=O)Nc1ccc(Br)cc1	D1 antag -40.1
O=C(c1cccc(OC2CCN(Cc3cc(F)cc(F)c3)CC2)c1)N1CCCC1	none
CC(C)CCN(C(=O)C1CSC2(C)CCC(=O)N12)c1c(N)n(Cc2ccccc2)c(=O)[nH]c1=O (centres undefined)	none
Cc1cncn1CCc1nc2c3ccccc3nc(SCC(=O)Nc3ccccc3F)n2n1	none
Cn1c(=O)[nH]c2cc(-c3noc(-c4ccc(F)cc4)n3)ccc21	none
COc1ccc(C(=O)CN2C(=O)N(c3ccc(C(C)=O)cc3)S(=O)(=O)c3ccccc32)cc1	none
COc1ccc(CCNC(=O)c2ccc3c(c2)N(Cc2cc(C)ccc2C)C(=O)c2ccccc2S3=O)cc1OC (centres undefined)	TRHR enhancer 31
